PubChem BioAssay (Tox21)
Inconclusive results are not listed. Activity calls are given as the source filed them. Calls come from the whole dose curve. Residues, ends and D or L forms follow the SMILES beside them.

test: qHTS assay for small molecule agonists of the antioxidant response element (ARE) signaling pathway - cell viability counter screen (AID 743203); conditions: ARE-bla HepG2 viability, CellTiter-Glo luminescence, 16 h; series mostly up to 73.3 µM; note: nearly all actives have a fitted effect of over 55% in size
From the text: National Center for Advancing Translational Sciences [NCATS]
NIH Chemical Genomics Center [NCGC]
U.S. Environmental Protection Agency [EPA]
National Institutes of Environmental Health Sciences [NIEHS]
National Toxicology Program [NTP]
U.S. Food and Drug Administration [FDA]
Oxidative stress has been implicated in the pathogenesis of a variety of diseases ranging from cancer to neurodegeneration. The antioxidant response element (ARE) signaling pathway plays an important role in the amelioration of oxidative stress. The CellSensor ARE-bla HepG2 cell line (Invitrogen) can be used for analyzing the Nrf2/antioxidant response signaling pathway. Nrf2 (NF-E2-related factor 2) and Nrf1 are transcription factors that bind to AREs and activate these genes. The CellSensor ARE-bla Hep G2 cell line contains a beta-lactamase reporter gene under control of the Antioxidant Response Element (ARE) stably integrated into HepG2 cells. The activation of the report gene under culture conditions can be detected by fluorescence intensity. This cell line has been used to screen the Tox21 10K compound library to identify agonists that induce oxidative stress. The cytotoxicity of the Tox21 compound library against the ARE-bla cell line was tested in parallel by measuring the cell viability using CellTiter-Glo assay (Promega, Madison, WI) in the same wells.
Tox21 Assay Protocol Summary:
ARE-bla HepG2 cells were dispensed at 2,000 cells/5 ul/well in 1536-well white wall/solid bottom plates using a Multidrop Combi (ThermoFisher Scientific, Waltham, MA) dispenser. After the assay plates were incubated at 37C/5% CO2 for 5 hrs, 23 nL of compounds dissolved in DMSO, positive controls or DMSO only was transferred to the assay plate by a pintool work station (Kalypsys, San Diego, CA). The plates were incubated at 37C/5% CO2 for 16 hrs, followed by addition of 4 ul/well of CellTiter-Glo reagent into the assay plates using a Flying Reagent Dispenser (Aurora Discovery, San Diego, CA). After 30 min incubation at room temperature, the luminescence intensity in the assay plates was measured using a ViewLux (PerkinElmer, Shelton, CT) plate reader.

Structure (SMILES)	outcome
O=C(c1ccccc1)c1ccccc1	inactive
Nc1ccn([C@H]2CC[C@@H](CO)O2)c(=O)n1	inactive
c1ccc2[nH]ccc2c1	inactive
CCCCOC(=O)CC(CC(=O)OCCCC)(OC(C)=O)C(=O)OCCCC	inactive
Cc1noc(NS(=O)(=O)c2ccc(N)cc2)c1C	inactive
C/C=C/c1ccc(OC)cc1	inactive
O=C(O)c1[nH]n(-c2ccc(S(=O)(=O)O)cc2)c(=O)c1N=Nc1ccc(S(=O)(=O)O)cc1	inactive
Oc1ccc(/C=C/c2cc(O)cc(O)c2)cc1	inactive
O=C(O)C(=O)O	inactive
Cc1cc(=O)[nH]c(=S)[nH]1	inactive
O=C(C1CCCCC1)N1CC(=O)N2CCc3ccccc3C2C1 (stereo not given)	inactive
CC(=O)Nc1nnc(S(N)(=O)=O)s1	inactive
O=NO	inactive
CC(O)CO (stereo not given)	inactive
Cc1ccc(S(=O)(=O)NC(=O)NN2CCCCCC2)cc1	inactive
CCCCCCCCCCCCCCCC(=O)O	inactive
O=C(O)c1cccnc1	inactive
CNC[C@H](O)c1cccc(O)c1	inactive
Nc1ccc(C(=O)O)cc1	inactive
CC(=O)OCC(COC(C)=O)OC(C)=O	inactive

Structure (SMILES)	outcome
CC(=O)NS(=O)(=O)c1ccc(N)cc1	inactive
COc1c2occc2cc2ccc(=O)oc12	inactive
O=C(c1ccccc1)C(O)c1ccccc1 (stereo not given)	inactive
NC(=O)c1ccccc1O	inactive
CCCCC(CC)COC(=O)/C=C/c1ccc(OC)cc1 (stereo not given)	inactive
CC(O)C(=O)O (stereo not given)	inactive
N=C(N)c1ccc(OCCCCCOc2ccc(C(=N)N)cc2)cc1	inactive
CCC1(c2ccccc2)C(=O)NCNC1=O	inactive
O=C(O)c1cc(N=Nc2ccc(S(=O)(=O)Nc3ccccn3)cc2)ccc1O	inactive
O=c1ccc2ccccc2o1	inactive
CCOc1ccc(NC(=O)CC(C)O)cc1 (stereo not given)	inactive
O=C(O)CCCCCCCC(=O)O	inactive
O=c1cc[nH]c(=S)[nH]1	inactive
NC(=O)c1cnccn1	inactive
NNC(=O)c1ccncc1	inactive
NC(=O)NC1NC(=O)NC1=O (stereo not given)	inactive
CCCC(O)C(CC)CO (stereo not given)	inactive
COC(=O)[C@H](Cc1ccccc1)NC(=O)[C@@H](N)CC(=O)O (H-Asp-Phe-OMe)	inactive
O=C(O)/C=C\C(=O)O	inactive
O=C(O)c1cccc([N+](=O)[O-])c1	inactive
